Sampled rows, rich in hits. Any-hit rate of the full collection: about 3.1%.
Casp6 inh = caspase-6 (human) enzyme inhibition | inhibition, % at 12.5 µM | P55212 | 350,000 tested, 0.53% active | purified caspase-6, Z-VEID-R110 cleavage fluorescence;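 active = mean inhibition across replicates at least about 35%, with every replicate also reaching that limit, limit read from the data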
Target sequence (P55212 24-179 limits assumed): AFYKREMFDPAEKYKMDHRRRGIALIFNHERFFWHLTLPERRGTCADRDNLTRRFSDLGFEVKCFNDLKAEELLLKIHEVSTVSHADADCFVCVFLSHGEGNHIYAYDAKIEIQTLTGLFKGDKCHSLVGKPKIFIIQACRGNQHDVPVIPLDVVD
Target sequence (P55212 194-293 limits assumed): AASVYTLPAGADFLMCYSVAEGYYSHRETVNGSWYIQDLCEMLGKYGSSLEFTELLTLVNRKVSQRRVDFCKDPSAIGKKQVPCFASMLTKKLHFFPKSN
FGF22 binding-1 = FGF22 (human) thermal shift binding. recombinant FGF22 thermal shift, SYPRO orange fluorescence; percent of sucrose octasulfate shift, DMSO zero. Q9HCT0. activity (Tm shift, normalised), % at 9.99 µM. 340,000 tested, 1.5% active. AID 651658;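 active = mean Tm shift, scaled 0 neutral to 100 positive control, at about 1.3% or above, every replicate too, limit read from the data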
Target sequence (Q9HCT0 whole entry, looked up): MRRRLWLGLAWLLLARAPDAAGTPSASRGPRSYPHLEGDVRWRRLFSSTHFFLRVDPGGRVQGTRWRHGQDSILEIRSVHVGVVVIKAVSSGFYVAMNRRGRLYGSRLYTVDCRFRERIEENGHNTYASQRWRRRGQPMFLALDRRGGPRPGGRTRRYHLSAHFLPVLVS
SIRT5 block = inhibitors of human sirtuin-5 desuccinylase | Purified SirT5, succinyl-peptide AMC, trypsin-coupled fluorescence | inhibition, % at 15 µM | 330,000 tested, 1.1% active | Q9NXA8; in the data active = inhibition above about 15%
ERAP1 HTS inh = blocks human ERAP1 aminopeptidase activity; Q9NZ08; recombinant ERAP1, Leu-AMC fluorescence, 60 min; inhibition, % at 10.7 µM; 340,000 tested, 0.15% active; AID 652197;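 active = mean replicate inhibition of at least 30%, or all replicates individually reaching that 30% level; inactive = mean below 30% and not every replicate reaching it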
FGF22 binding-2 = FGF22 (human) binding in thermal shift. shares compounds with FGF22 binding-1. AID 720646. recombinant FGF22 thermal shift, SYPRO orange fluorescence. 1,000 tested, 2% active. thermal shift activity, °C (ΔTm) at 38 µM;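 active = fitted rise in melting shift crosses a set limit at or below the top valid dose tested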
TSA no protein = compound-only SYPRO artifact for FGF22 binders; shares compounds with FGF22 binding-1; 1,000 tested, 2% active; AC50, µM (series often up to 38 µM); AID 743019; compound-only SYPRO orange thermal shift counter-screen, no protein;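 active = rising signal whose fitted curve reaches the 0.54 level within the top valid dose, showing a melting point, actives reach about 13 µM in these data; inactive = the rest, including activity in the opposite direction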; also: value is where the raw curve crosses a fixed level and not half-maximal
Of the large screens only hits and unclear results are named; the others gave an inactive call (follow-up assays come after a bar, where shown); ! = not active in a repeat.

COc1ccc(N2C(=O)C(CC(=O)Nc3ccccc3)N(Cc3ccccn3)C2=S)cc1 (stereo not given)	FGF22 binding-1 1.7 | FGF22 binding-2 inactive | TSA no protein inactive
O=S(=O)(Nc1ccccc1OC(F)F)c1ccc(S(=O)(=O)N2CCCC2)cc1	FGF22 binding-1 3.2 | FGF22 binding-2 inactive | TSA no protein inactive
Oc1ccc(-c2nnc(Nc3cccc(O)c3)c3ccccc23)cc1	FGF22 binding-1 1.9 | FGF22 binding-2 inactive | TSA no protein inactive
CC(C)NC(=O)N(C)C[C@H]1Oc2ccc(NS(=O)(=O)c3ccccc3)cc2CC(=O)N([C@@H](C)CO)C[C@H]1C	none (no result: SIRT5 block)
C[C@@H]1CN([C@@H](C)CO)C(=O)Cc2cc(NC(=O)C3CC3)ccc2O[C@H]1CN(C)Cc1ccc(Cl)c(Cl)c1	FGF22 binding-1 3.1 | FGF22 binding-2 inactive | TSA no protein inactive
C/C=C/c1cnc2c(c1)C(=O)N([C@H](C)CO)C[C@H](C)[C@@H](CN(C)C(=O)c1ccc3c(c1)OCO3)O2	none
C[C@@H]1CN([C@H](C)CO)C(=O)c2cc(NC(=O)C3CCCCC3)ccc2O[C@@H](C)CCCCO[C@@H]1CN(C)C(=O)NC1CCCCC1	none
C[C@H]1CN([C@@H](C)CO)S(=O)(=O)c2ccc(-c3cccc(C#N)c3)cc2O[C@H]1CN(C)C(=O)Nc1cc(F)ccc1F	none
CCC(=O)N1CCCCN2[C@H](CO)[C@@H](c3ccc(C#Cc4ccccc4F)cc3)[C@H]2C1	FGF22 binding-1 1.5 | FGF22 binding-2 inactive | TSA no protein inactive
O=C(NCC1CCOCC1)c1ccc2nc(Cc3cccc(Cl)c3)oc2c1	FGF22 binding-1 1.4 | FGF22 binding-2 inactive | TSA no protein inactive
CCC(C)NS(=O)(=O)c1ccc(S(=O)(=O)N2CC=C(c3ccc(F)cc3)CC2)cc1 (stereo not given)	FGF22 binding-1 14 | FGF22 binding-2 inactive | TSA no protein inactive
CN1C(=O)c2cc(NC(=O)c3ccccc3Cl)ccc2OC[C@@H]2O[C@@H](CC(=O)NCC(F)(F)F)CC[C@H]21	FGF22 binding-1 36 | FGF22 binding-2 inactive | TSA no protein inactive
COc1cccc(-c2ccc3n(c2=O)C[C@@H]2[C@@H](CO)[C@H](C(=O)NCC4CC4)N(C)[C@H]32)c1	none
O=C(N[C@@H]1C=C[C@@H](CC(=O)N2CCCCC2)O[C@@H]1CO)c1ccccn1	none
CNC(=O)C[C@H]1CC[C@@H]2[C@H](COc3ccc(NC(=O)c4ccccc4OC)cc3C(=O)N2C)O1	FGF22 binding-1 2.6 | FGF22 binding-2 inactive | TSA no protein inactive
CC(=O)N(C)C[C@H]1Oc2ncc(C#C[C@H](C)O)cc2C(=O)N([C@@H](C)CO)C[C@@H]1C	FGF22 binding-1 3.6 | FGF22 binding-2 inactive | TSA no protein inactive
Cc1cc(=O)cc(C)n1-c1ccc(O)cc1	none
C[C@H](CO)N1C[C@H](C)[C@@H](CN(C)S(=O)(=O)c2ccccc2)Oc2ccc(NS(=O)(=O)c3cn(C)cn3)cc2C1=O	FGF22 binding-1 2.3! | FGF22 binding-2 inactive | TSA no protein inactive
Cc1ccccc1-c1ccc([C@H]2[C@@H](CO)N3CCCCN(S(C)(=O)=O)C[C@H]23)cc1	none
CCS(=O)(=O)N[C@@H]1CC[C@H](CC(=O)Nc2ccc(-c3ccccc3)cc2)O[C@@H]1CO	FGF22 binding-1 1.2 (no result: SIRT5 block) | FGF22 binding-2 inactive | TSA no protein inactive
C[C@H](CO)N1C[C@H](C)[C@H](CN(C)C(=O)Nc2ccc3c(c2)OCO3)Oc2ccc(NC(=O)Cc3cn(C)c4ccccc34)cc2CC1=O	none
CC(C)C#Cc1cnc2c(c1)C(=O)N([C@@H](C)CO)C[C@@H](C)[C@H](CN(C)C(=O)c1cnccn1)O2	FGF22 binding-1 1.3 | FGF22 binding-2 inactive | TSA no protein inactive
OC[C@@H]1Nc2ccc(C#Cc3ccc(F)cc3)cc2[C@H]2[C@@H]1CCN2Cc1ccc2c(c1)OCO2	none (no result: SIRT5 block)
O=C(Nc1ccccc1N1CCOCC1)c1cccc(S(=O)(=O)Nc2ccccc2F)c1	none
Cc1ccccc1S(=O)(=O)N1C[C@@H](O)COC[C@H]2O[C@H](CC(=O)N3CCC(Cc4ccccc4)CC3)CC[C@@H]21	none
C[C@H](O)C#Cc1cnc2c(c1)C(=O)N([C@@H](C)CO)C[C@@H](C)[C@@H](CN(C)Cc1cccc(F)c1)O2	none
CCOc1ccc(N2C(=O)C(CC(=O)Nc3ccccc3)N(Cc3ccccn3)C2=S)cc1 (stereo not given)	FGF22 binding-1 1.5 | FGF22 binding-2 inactive | TSA no protein inactive
C/C=C/c1cnc2c(c1)C(=O)N([C@@H](C)CO)C[C@H](C)[C@@H](CN(C)C(=O)c1ccc3c(c1)OCO3)O2	FGF22 binding-1 2.6 | FGF22 binding-2 inactive | TSA no protein inactive
COc1ccc(S(=O)(=O)N(C)C[C@H]2OCCCC[C@H](C)Oc3ccc(NS(=O)(=O)c4cn(C)cn4)cc3C(=O)N([C@H](C)CO)C[C@@H]2C)cc1	none
CCOC(=O)C1(C)CCCN(C(=O)c2cccc(C#N)c2)C1 (stereo not given)	FGF22 binding-1 2.0, SIRT5 block 15.5 | FGF22 binding-2 inactive | TSA no protein inactive
O=C(Nc1nc2ccccc2[nH]1)C1CCCO1 (stereo not given)	none
COc1ccc(NC(=O)N2CC3(C2)CN(C(=O)c2cccnc2)[C@@H](CO)c2[nH]c4cc(OC)ccc4c23)cc1	none
C[C@@H]1CN([C@H](C)CO)C(=O)c2cccc(NC(=O)CCCCCC(=O)Nc3ccccc3N)c2O[C@H]1CN(C)C	none
C[C@H]1CN([C@@H](C)CO)C(=O)c2cccc(NC(=O)Nc3ccc4c(c3)OCO4)c2O[C@H]1CN(C)CC1CCCCC1	none
COc1ccc(/C=N/NC(=O)c2cccc([N+](=O)[O-])c2)cc1OC	FGF22 binding-1 1.6 | FGF22 binding-2 inactive | TSA no protein inactive
COc1ccc(/C=N/Nc2ccc([N+](=O)[O-])cc2)cc1O	FGF22 binding-1 1.8 | TSA no protein inactive
C[C@@H]1CCCCO[C@@H](CN(C)C(=O)Nc2ccc(C(F)(F)F)cc2)[C@H](C)CN([C@H](C)CO)C(=O)c2cc(NC(=O)NC3CCCCC3)ccc2O1	none
CC(C)NC(=O)N(C)C[C@@H]1Oc2ccc(NC(=O)NC3CCCCC3)cc2C(=O)N([C@H](C)CO)C[C@@H]1C	none (no result: Casp6 inh)
C/C=C/c1ccc2c(c1)O[C@H](CN(C)C(=O)Nc1cc(F)ccc1F)[C@H](C)CN([C@@H](C)CO)S2(=O)=O	none
COc1ccccc1NC(=O)c1ccc(NC(=O)c2ccc(=O)[nH]c2)cc1	FGF22 binding-1 1.9 | FGF22 binding-2 inactive | TSA no protein inactive
Cc1ncc(CN2CCC(CO)(CCOc3ccccc3)CC2)s1	none
NC(=O)Nc1ccc(C(=O)OCC(=O)Nc2sccc2C(N)=O)cc1	FGF22 binding-1 1.5 | FGF22 binding-2 inactive | TSA no protein inactive

Source: PubChem
